# Screen size: about 53,000 sequences; about 3,700 (7%) were called active.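 How the source made its calls: active means gene knockdowns whose robust z-score for IL-1 alpha signal is at least 2 or at most -2, so actives lie on both sides; inactive means the rest.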 Many of the other results were omitted from the sample, so actives are more common in it than they were.
# Assay: Components of the Cytosolic LPS Sensing Pathway: Gene Identification via Genome-wide siRNA Screen;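 further: robust z of the log signal after scaling to non-targeting control siRNA wells of the plate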
# Details: RAW264.7 macrophages, IL-1a HTRF, actives lie on both sides, screened at 100 nM (by protocol), cells primed 5 h with Pam3CSK4 first
# In short: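 Using IL-1a HTRF as read-out, the screen measured release from RAW264.7 cells after 48h siRNA knockdown (100 nM), 5 h Pam3CSK4 priming and 24 h cytosolic LipidA. Values were expressed relative to negative-control wells as robust z-scores.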
row,Sequence,z-score
1,GGAAUCACAAGGUAUUUUCTT against Spo11,-0.237 (inactive)
2,GCACCAGCUCUAAUUCAGATT against Herpud2,1.48 (inactive)
3,GCUGCACGAUGCAUGGUUUTT against Asic3,1.43 (inactive)
4,GGCAGUAUUGACUCCUACCTT against 6430548M08Rik,-0.973 (inactive)
5,GCUCUGUUAAGGAAGAACATT against Safb2,2.02 (active)
6,GGCAAUUCUCUGUAUCCACTT against Cyp2d34,-0.358 (inactive)
7,GCUCCUACAGAGAAUAAGATT against Eny2,-1.7 (inactive)
8,GGGCAAUCUGCUAUUCUCUTT against Pheta2,0.18 (inactive)
9,GGCCCAUCCCACAAUGAUATT against Atg9b,-0.998 (inactive)
10,GGGACACCCUUUGAAGAUGTT against Ube2b,-0.314 (inactive)
11,GCUAUCUCGGUGUCAACUUTT against Aqp7,-1.26 (inactive)
12,GGACUCCCUGGAUUUCAGATT against Rapgef3,-1.34 (inactive)
13,CGGAUUCGGGAAUUCUAUCTT against Pcgf1,0.143 (inactive)
14,GGAUCUAAAGCUUGAACCUTT against Pheta1,1.24 (inactive)
15,CCCGAUGAAGUGUUUUUAGTT against Oosp1,-0.753 (inactive)
16,GGUAAUUGAGUUUGACGAUTT against Ptprf,0.585 (inactive)
17,GGAGGACUUUCAGUUAUAUTT against Ogfod3,1.32 (inactive)
18,GCCCUGAGACCACGAUAUUTT against AF067063,1.48 (inactive)
19,GGUUAAAGGAGCAGUCUAUTT against Dbn1,0.636 (inactive)
20,GCCAGUCAUUCAGUAAAGUTT against Mysm1,-1.15 (inactive)
21,GGAUAAAAUUGAGUCUAUGTT against Was,1.81 (inactive)
22,GCGAGCUAUUCUUCCUUGUTT against Eif4a1,-2.13 (active)
23,CCCUGCAUUUGUCAAUUAUTT against Hnrnpl,-0.161 (inactive)

row,Sequence,z-score
1,GCCAGUUUUGGUAUCCCGUTT against Lpcat2,-1.2 (inactive)
2,GGGCUGAUGCUUAAACAAATT against Vmn1r72,-2.19 (active)
3,GGGCAGAUCCUAAUAAGCATT against Irs3,-1.21 (inactive)
4,CCUAAGGUCAAGAUAUAGCTT against Cep55,0.121 (inactive)
5,GGCUGAGUGAAUUGGGAAUTT against Olfr419,1.28 (inactive)
6,GCGGUUAUAAUGGGACCAUTT against Kif15,3.21 (active)
7,GGAAGAUGAGAAAAUUCCATT against Ccni,-0.44 (inactive)
8,CCAUCACGGAUAAUCAUCGTT against 4931417E11Rik,-1.65 (inactive)
9,GGACUCGUUCCACUAUCAUTT against Naa20,0.33 (inactive)
10,CGGCAUUUGCUAAUGGUCGTT against Actl6a,-2.79 (active)
11,GUAAUCACCUUAAAGAUGUTT against Cebpb,1.32 (inactive)
12,CCCAAAACUCUAGCUACUATT against Olfr824,-3.03 (active)
13,GCUUCGCUCGCAUUCUUAUTT against Rsrc1,-0.299 (inactive)
14,GCUUUUGGACUGAAUCUCATT against 2210016L21Rik,2.78 (active)
15,GGAGAAGGCAACUUCUGUUTT against Zfp641,0.19 (inactive)
16,GGCAAAAAAAACUGCUAUATT against Adgrg7,3.36 (active)
17,GCACCUGGUGAAUUUUACCTT against Tmem106c,-0.85 (inactive)
18,GGAUUCUGAACCUUACAGATT against Hoxd9,1.61 (inactive)
19,GGAAAUAUAUGUCAUGUCATT against Nars,2.37 (active)
20,CCCAUACAAAGCACUUACATT against Otub1,0.589 (inactive)
21,GCAUAGAUUGAUGGCUAAUTT against Chd8,1.18 (inactive)
22,GGUACAUGUAUUGUUUCACTT against Cyp2c38,2.76 (active)
23,GGAAGAAGUCUGAUACAUCTT against Samd5,0.572 (inactive)

row,Sequence,z-score
1,GGCAUUGAGAUGCUGGAAATT against Trappc4,2.46 (active)
2,GCCCAAGACGAAAAGAUACTT against Mrpl9,0.662 (inactive)
3,GGGAACUUUCCUCAAGUCUTT against Phactr3,0.107 (inactive)
4,GGAGUUGAGGUGAUUAUCUTT against Olfr1222,-2.33 (active)
5,GGAAAAGGAGGAGAGUUAUTT against Nkapl,0.153 (inactive)
6,GGACUUCUACACCUCGAAATT against Amz2,-1.05 (inactive)
7,GACAAGCAAUAAAGAAAGATT against Lce1l,-1.45 (inactive)
8,GGGAAAUGUUUUCCAAAGATT against Tep1,0.776 (inactive)
9,GGGCUACCUCAGUUUAAACTT against Spic,0.763 (inactive)
10,GCCGGGACCAUGAUUAUAGTT against Rbm10,2.7 (active)
11,GGAAUUCAAUCAGUUUGCUTT against Dysf,1.06 (inactive)
12,GCAAGGACUCUCAUGGUUGTT against Zfand1,-0.0357 (inactive)
13,CCUUAAUUGGGUUGAAUUCTT against Olfr878,2.44 (active)
14,GCAAGGUAUUCCAUGCUCATT against Psg27,-0.616 (inactive)
15,GGAGCUCUGUGAAUCUCUUTT against Ska1,-0.796 (inactive)
16,GCAUGCUGACACUUACUUUTT against Olfr878,-0.872 (inactive)
17,GGCCCAAGCUCAACACAAUTT against Aida,2.31 (active)
18,GCUAUGUCAACAGUAACAUTT against Mmel1,-0.683 (inactive)
19,GACCCGCUGCUGCUCAAAUTT against Cdc42ep5,-0.178 (inactive)
20,GGAAUCUACCACUUGGUUCTT against Chrdl2,-0.936 (inactive)
21,GCCCAGCAUGGAUAGAUUATT against Mis18bp1,0.466 (inactive)
22,GGAAGAUGCCUUUUCCAAGTT against Syt1,0.752 (inactive)
23,GGUGUAUGCGUCACUAGAATT against Rxra,0.0162 (inactive)

# — PubChem BioAssay AID1508600 (Functional Genomics Laboratory (NCATS/FGL), 2020)
